About 70 (6%) of roughly 1,100 compounds were called active. About 22% were inconclusive and are not listed. The call rests on the fitted dose curve; in most records, active means well fitted curve in the direction sought with a large enough effect; inconclusive means small, poorly fitted or top-dose-only effect, or another doubt; inactive means no such curve, though single readings can be large or run the other way. Only a selection was taken, and actives are over-represented in it overall.
target: Polyunsaturated fatty acid lipoxygenase ALOX12 (Homo sapiens) (UniProt P18054); experiment: Confirmatory qHTS assay for inhibitors of human arachidonate 12S-lipoxygenase (ALOX12): Round 2; conditions: purified human 12-LOX, xylenol orange absorbance; series mostly up to 125 µM; activity change, negative = inhibition: at the top concentration
Text: Assay Provider: Theodore R. Holman Ph.D. University of California, Santa Cruz, California Human lipoxygenase 12hLO is a member of the closely related lipoxygenase family of enzymes which catalyze the site-specific oxidation of arachidonic acid to various hormone precursor molecules and as such is a candidate for drug development in a variety of disease areas, such as cancer and inflammation. Inhibition of 12hLO activity was screened by utilizing arachidonic acid as a substrate. The extent of hydroperoxide product formation was measured by a secondary chromogenic reaction in which xylenol orange (XO, Sigma-Aldrich, cat. number 39,818-7) reacts with the ferric ions produced from the reaction between the hydroperoxide and ferrous ions. The Fe (III)-XO complex is characterized with red-shifted absorbance at 560 nm. A purified preparation of human 12hLO was supplied by Dr. Holman laboratory, University of California, Santa Cruz.
PROTOCOL TABLE SEQUENCE No. (e.g., 1, 2, 3, etc.); […] (e.g., Cells, Incubation, Reagent, etc.); VALUE; DESCRIPTION 1; Enzyme; 3 uL; 150 nM 12hLO enzyme solution dispensed in 1536-well Greiner black, clear bottom plates. 2; Compound; 23 nL; compounds and controls were added. 3; Incubate; 15 min; room temperature. 4; Substrate; 1 uL; 40 uM arachidonic acid (final concentration). 5; Incubate; 30 min; room temperature. 6; Reagent; 4 uL; Fe-XO solution was added to each well. 7; Incubation; 30 min; room temperature 8; Detector; absorbance; Read 1 at 405 nm absorbance using ViewLux (PerkinElmer) CCD imager. 9; Detector; absorbance; Read 2 at 573 nm absorbance using ViewLux (PerkinElmer) CCD imager. NOTES (numbers refer to sequence above) 1; 150 nM 12hLO (final concentration) in buffer solution (25 mM Hepes, 0.01% Triton X-100, pH 7.0) was dispensed in columns 1, 2, 5-48. Column 1 is neutral (100% activity). Buffer only was dispensed in columns 3 and 4 as no enzyme negative controls. The plates were covered with metal lids with gas-exchange holes. 2; Compounds were pin transferred via a Kalypsys Pin Tool (Wako USA) in column 5 - 48. Control compound was transferred in column 2, titration of nordihydroguaiaretic acid (NDGA, Sigma-Aldrich, N5023) with top concentration of 20 mM in DMSO then 1:3 dilution in duplicate. Dilution factor of 23 nL into 4 uL final assay volume. 3; Covered assay plates were incubated for 15 min at room temperature. 4; Substrate was added to start the reaction; 40 uM arachidonic acid (Sigma-Aldrich, St. Louis, MO) was dispensed throughout the plate. 6; Chromogenic detection reagent solution (divalent iron/xylenol orange, Fe-XO) was added to each well: 200 uM xylenol orange, 300 uM ferrous ammonium sulfate prepared freshly in 50 mM sulfuric acid. 8, 9; Two absorbance readouts were obtained at 405 nm and at 573 nm using a ViewLux high-throughput CCD plate imager (PerkinElmer). The 573 to 405 (Read 2 / Read 1) absorbance ratio was used to compute reaction progress.
On the % scale 0 is the no-effect control and ±100 the full control effect; potency means the concentration at half of the fitted maximal effect.

Chain of Polyunsaturated fatty acid lipoxygenase ALOX12 (Homo sapiens) (P18054 whole entry, looked up): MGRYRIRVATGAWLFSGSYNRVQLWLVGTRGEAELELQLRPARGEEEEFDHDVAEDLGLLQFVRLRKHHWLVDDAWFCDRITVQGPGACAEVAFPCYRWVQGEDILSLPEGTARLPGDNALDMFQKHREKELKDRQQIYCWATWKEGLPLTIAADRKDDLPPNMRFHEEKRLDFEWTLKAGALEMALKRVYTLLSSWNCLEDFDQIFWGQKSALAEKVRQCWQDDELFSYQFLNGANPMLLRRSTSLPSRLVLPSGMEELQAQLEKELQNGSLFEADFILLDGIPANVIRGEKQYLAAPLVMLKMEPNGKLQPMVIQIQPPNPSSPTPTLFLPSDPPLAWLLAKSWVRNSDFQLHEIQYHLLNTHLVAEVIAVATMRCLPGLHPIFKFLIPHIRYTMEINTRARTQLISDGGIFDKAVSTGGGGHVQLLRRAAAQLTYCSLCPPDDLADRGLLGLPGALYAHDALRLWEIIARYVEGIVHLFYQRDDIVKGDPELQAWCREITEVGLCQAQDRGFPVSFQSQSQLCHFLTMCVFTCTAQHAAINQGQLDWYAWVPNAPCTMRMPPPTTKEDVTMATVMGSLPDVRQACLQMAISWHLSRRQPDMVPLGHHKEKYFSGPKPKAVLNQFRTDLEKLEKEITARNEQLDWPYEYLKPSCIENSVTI

Compound	Potency	activity change, negative = inhibition
CC(C)NC(=O)N1CCC2(CC1)CN(C(=O)Cc1c[nH]c3ccccc13)CCO2	–	-6.28% (inactive)
Cn1nc(C2CCNC2)c2c(C(=O)NCc3ccncc3)cc(C3CC3)nc21 (configuration not stated)	–	-24.7% (inactive)
O=C(c1cc(-c2ccco2)nn1-c1cccc(Cl)c1)N1CCCCC1	9.68 µM (active)	–
O=C1NCc2ccccc2CC12CCN(Cc1c(F)cccc1F)C2 (configuration not stated)	–	-25.4% (inactive)
O=C1c2ccccc2CN1C1CCN(Cc2ccsc2)CC1	–	-18.5% (inactive)
O=C(C1CCCC1)N1Cc2ccccc2CC2(CCN(Cc3ccncc3)C2)C1 (configuration not stated)	–	-11.8% (inactive)
COC(=O)[C@@H]1Cc2nc[nH]c2CN1C1CCOCC1	–	10.7% [at 233 µM] (inactive)
COc1cccc(N2C(=O)NC(=NC3CCCC3)C23CCCN(CC2CC2)C3)c1 (configuration not stated)	–	-17.4% (inactive)
O=C(N1CCOCC1)N1CCCC1c1nnc2n1CCNC2 (configuration not stated)	–	-9.23% (inactive)
CN1CC(=O)N(C2CCNCC2)Cc2c(NC3CCCCCC3)ncnc21	–	-12.8% (inactive)
O=Cc1cccc(N2CCN(C(=O)c3ccc4c(c3)OCO4)CC2=O)c1	–	-11% (inactive)
O=C1Nc2ccccc2CN(CC2CCCCC2)C12CCNCC2	49.4 µM (active)	–
O=C(NCC(F)(F)F)c1cc(C2CC2)nc2c1c(C1CCCN1)nn2-c1ccccc1 (configuration not stated)	–	-27.3% (inactive)
Cc1n[nH]c(C)c1CN1CCC2(CC1)CCN(C1CCOCC1)CC2CO (configuration not stated)	–	6.52% [at 64.5 µM] (inactive)
OCC1CN(c2ncccn2)CC12CCN(Cc1cccc3[nH]ccc13)CC2 (configuration not stated)	–	-5.1% [at 64.5 µM] (inactive)
Cc1cc(C(=O)N2CCC(F)CC2)c2c(C3CCCN3)noc2n1 (configuration not stated)	–	-10.6% (inactive)
CNc1oc(C2CCCC2)nc1C#N	–	18.7% [at 64.5 µM] (inactive)
COc1ccc(-c2nc(C3CC3)nc3c2CN([S+](=O)([O-])c2ccccc2)CC3)cc1	–	-25.8% (inactive)
O=C1NCc2ccccc2CC12CCN(Cc1cccc(Br)c1)C2 (configuration not stated)	–	-17.3% (inactive)
OC1(CN2CCN(c3nccs3)CC2)CCCNC1 (configuration not stated)	–	-6.16% [at 64.5 µM] (inactive)
O=C(c1ccc(C(F)(F)F)cc1)N1CCC2(CC1)C(=NC1CCCCC1)NC(=O)N2c1cc(F)cc(F)c1	–	-16.1% (inactive)
O=Cc1ccccc1-c1ccc(O)cc1	–	-36% [at 233 µM] (inactive)
Cc1cc(C(=O)NC2CC2)c2c(C3CCNCC3)noc2n1	–	-1.86% (inactive)

Compound	Potency	activity change, negative = inhibition
CN1CC(=O)N(C2CCCNC2)Cc2c(NC3CCC3)ncnc21 (configuration not stated)	–	-14.2% (inactive)
CNCc1ccccc1Cl	–	-9.03% [at 233 µM] (inactive)
C=CCNc1oc(-c2cccc3ccccc23)nc1C#N	–	1.51% [at 64.5 µM] (inactive)
Cc1ccc(NC(=O)N2Cc3[nH]cnc3C[C@H]2c2nc(-c3ccc4ccccc4c3)no2)cc1	–	3.35% [at 64.5 µM] (inactive)
O=[S+]([O-])(Nc1ccc(N2CCNCC2)cc1)c1ccc(NCc2ccc(Cl)cc2O)cc1	21.7 µM (active)	–
CC(NC(=O)C1CCN(c2cc(C(F)(F)F)ncn2)CC1)c1ccccc1 (configuration not stated)	–	5.14% [at 64.5 µM] (inactive)
COc1ccc(CN2Cc3[nH]cnc3C[C@H]2c2nc(-c3ccncc3)no2)cc1	–	30.2% (inactive)
CN1CC(=O)N(C2CCCNC2)Cc2c(NCC3CCCCCC3)ncnc21 (configuration not stated)	–	-26.4% (inactive)
CCNC(=O)N[C@@H]1C=C[C@@H](c2c(C)nn(-c3ccc(OC)cc3)c2C)C1	–	2.01% [at 64.5 µM] (inactive)
O=C(c1ccccc1F)N1CCn2c(nnc2C2CCNCC2)C1	–	-11.9% (inactive)
CSc1ccc(-c2ccc(C=O)cc2)cc1	–	-29.7% [at 233 µM] (inactive)
CCOc1cccc(CN2CCC3(Cc4ccccc4CNC3=O)C2)c1 (configuration not stated)	–	-12.7% (inactive)
CC(=O)Nc1ccc(CN2CCC(c3nc4ccc(C)cc4c(=O)[nH]3)CC2)cc1	–	-13.7% (inactive)
NCc1ccccc1-c1ccc(O)cc1	–	-3.22% (inactive)
O=c1n(-c2cccc(Cl)c2)nc2n1CCN([S+](=O)([O-])c1cccs1)C2	–	-15.3% (inactive)
Cc1cccc(CN2CCN(Cc3nc(-c4ccco4)oc3C)C(C)C2=O)c1 (configuration not stated)	–	-7.87% [at 64.5 µM] (inactive)
COc1cccc([S+](=O)([O-])N2CC(Oc3ccc(F)c(F)c3)C2)c1	–	-5.6% (inactive)
COCc1cc(C[C@@H]2CC[C@H](O)[C@@H](CNC(=O)NC(C)C)O2)no1	–	-10.6% [at 64.5 µM] (inactive)
CNCc1ccccc1OC(F)(F)F	–	-3.02% (inactive)
CC(=O)N1CCC2(CC1)CN(C(=O)Cc1csc(N)n1)Cc1ccccc1O2	–	0.398% (inactive)
C[S+](=O)([O-])N1CC2(Cc3ccccc3NC2=O)C1	–	-1.61% (inactive)
O=C(NC1CCCCC1)O[C@@H]1CO[C@H]2[C@@H]1OC[C@@H]2n1nnnc1SCc1ccco1	7.08 µM (active)	–
CN1CC(=O)N(C2CCCNCC2)Cc2c1ncnc2N1CCCC(O)C1 (configuration not stated)	–	-10.7% (inactive)

Compound	Potency	activity change, negative = inhibition
CNc1nnc(-c2cccc3ccccc23)s1	–	1.24% [at 64.5 µM] (inactive)
CCOC(=O)Cn1c(=O)n(-c2ccccc2OC)c2nc(-c3ccccc3F)nc(C(N)=O)c21	11 µM (active)	–
O=C(NC1CCCCC1)N1Cc2[nH]cnc2C[C@H]1c1nc(-c2cccc([N+](=O)[O-])c2)no1	6.31 µM (active)	–
CC(C)c1ccc(CNC(=O)C2CCN(c3cc(C(F)(F)F)ncn3)CC2)cc1	–	3.84% [at 64.5 µM] (inactive)
O=S(=O)(Nc1ncc(CN2CC[C@H]3CNC[C@H]32)cn1)c1ccccc1	–	-2.77% [at 64.5 µM] (inactive)
Cc1noc(C)c1C(=O)N1Cc2ccccc2CC2(CCCN(CC3CCNC3)C2)C1 (configuration not stated)	–	-14.1% (inactive)
Cn1nc(C2CCCN2)c2c(C(=O)NCc3ccc(F)cc3)cc(C3CC3)nc21 (configuration not stated)	–	-19.8% (inactive)
COc1ccc(CNc2ncnc3c2CN(C2CCNCC2)C(=O)CN3C)cc1	–	-18.4% (inactive)
CC(=O)NC(c1cccs1)c1cc(Cl)c2cccnc2c1O (configuration not stated)	3.06 µM (active)	–
O=C1Nc2ccccc2CN(C/C=C/c2ccccc2)C12CCNC2 (configuration not stated)	–	-25.1% (inactive)
CCOc1ccccc1CN1CCCCC12Cc1ccccc1CNC2=O (configuration not stated)	–	-12.7% (inactive)
CN1CC(=O)N(C2CCCNCC2)Cc2c(NCC3CC3)ncnc21 (configuration not stated)	–	-7.12% (inactive)
CN1CC(=O)N(C2CCCNCC2)Cc2c1ncnc2N1CCC(N2CCCCC2)CC1 (configuration not stated)	–	-3% (inactive)
O=C(c1ccc(Cl)cc1)N1CC2(CCCN(Cc3ccc(Cl)cc3)C2)Cc2ccccc21 (configuration not stated)	4.94 µM (active)	–
COc1ccc(-c2noc([C@@H]3Cc4nc[nH]c4CN3C(=O)NC3CCCCC3)n2)cc1	10 µM (active)	–
COc1cccc(CNc2ccc([S+](=O)([O-])Nc3cc4ccccc4s3)cc2)c1O	19.3 µM (active)	–
NC(Cc1ccccc1)C(=O)N1CCC2(CC1)CN(C(=O)c1ccc(Cl)cc1)CCO2 (configuration not stated)	–	-0.789% (inactive)
COc1ccc(CN2CCCC23Cc2ccccc2CNC3=O)c(O)c1 (configuration not stated)	–	-17.5% (inactive)
CC(=O)NCc1cc(Cl)c2cccnc2c1O	1.93 µM (active)	–
CC[C@@](N)(C(=O)O)c1ccc(C(=O)O)cc1	–	8.94% (inactive)
COc1ccc(-c2cc(-c3cccc(CO)c3)cn3cncc23)cc1	28.2 µM (active)	–

Source: PubChem BioAssay AID1671189 (National Center for Advancing Translational Sciences (NCATS), 2021)
